“And” between values parts separate entries of the source, which are not always exact repeats. Identical values can stand only once. Out of some 5,500 compounds screened, about 2,000 (36%) were called active. Roughly 18% stayed inconclusive and do not appear here. Rule as the data show it: active = normalized growth mostly below about 0.91 (no sharp cut-off); inconclusive = no clear call, values can overlap the other calls; inactive = mostly above about 0.92. This is one part of the list.
Assay: chemical genetic growth profiling, strain panel (AID 1159580);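 also: tested at 20 µM; growth read once vehicle control cultures reached saturation at 30 °C; 1 = growth at the plate median or of vehicle wells; lower values mean less growth of the strain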
Conditions: S. cerevisiae deletion strains, growth OD

Measured: normalized growth

C[C@]12CCC(=O)C=C1CCC1C2CC[C@@]2(C)C1CC[C@@H]2O (some centres not stated)
inactive: locus YAL013W, strain DEP1, stronger effect = lower value 1.01 | locus YAL021C, strain ccr4, stronger effect = lower value 0.967 | locus YAL026C, strain drs2, stronger effect = lower value 1 | locus YAL030W, strain snc1, stronger effect = lower value 0.997 | locus YBL061C, strain skt5, stronger effect = lower value 0.987 | locus YBR009C, strain hhf1, stronger effect = lower value 0.99 | locus YBR021W, strain FUR4, stronger effect = lower value 0.97 | locus YBR023C, strain chs3, stronger effect = lower value 0.988 | locus YBR171W, strain sec66, stronger effect = lower value 0.969 | locus YBR229C, strain ROT2, stronger effect = lower value 1.02 | locus YBR231C, strain swc5, stronger effect = lower value 0.99 | locus YBR279W, strain paf1, stronger effect = lower value 0.998 | locus YCL011C, strain gbp2, stronger effect = lower value 0.993 | locus YCL016C, strain dcc1, stronger effect = lower value 0.988 | locus YCL029C, strain bik1, stronger effect = lower value 1.02 | locus YCL061C, strain MRC1, stronger effect = lower value 0.993 | locus YCL069W, strain vba3, stronger effect = lower value 0.999 | locus YCR088W, strain abp1, stronger effect = lower value 1 | locus YDL005C, strain med2, stronger effect = lower value 0.989 | locus YDL035C, strain GPR1, stronger effect = lower value 0.988 | locus YDL040C, strain nat1, stronger effect = lower value 0.985 | locus YDL074C, strain BRE1, stronger effect = lower value 0.995 | locus YDL101C, strain DUN1, stronger effect = lower value 1.01 | locus YDL134C, strain PPH21, stronger effect = lower value 1.03 | locus YDL185W, strain tfp1, stronger effect = lower value 1.03 | locus YDL192W, strain arf1, stronger effect = lower value 1.03 | locus YDR001C, strain nth1, stronger effect = lower value 0.996 | locus YDR069C, strain doa4, stronger effect = lower value 0.977 | locus YDR101C, strain arx1, stronger effect = lower value 1.01 | locus YDR137W, strain rgp1, stronger effect = lower value 0.96 | locus YDR150W, strain NUM1, stronger effect = lower value 1.03 | locus YDR159W, strain sac3, stronger effect = lower value 0.963 | locus YDR162C, strain NBP2, stronger effect = lower value 0.996 | locus YDR195W, strain ref2 1.01 | locus YDR297W, strain sur2, stronger effect = lower value 0.993 | locus YDR318W, strain mcm21, stronger effect = lower value 1.02 | locus YDR334W, strain swr1, stronger effect = lower value 1.01 | locus YDR335W, strain msn5, stronger effect = lower value 0.989 | locus YDR388W, stronger effect = lower value 1.03 | locus YDR392W, strain spt3, stronger effect = lower value 0.934 | locus YDR502C, strain sam2, stronger effect = lower value 1.01 | locus YEL003W, strain gim4, stronger effect = lower value 0.983 | locus YEL037C, strain rad23, stronger effect = lower value 0.994 | locus YEL061C, strain CIN8 (second series), stronger effect = lower value 0.988 | locus YEL061C, strain CIN8, stronger effect = lower value 1.02 | locus YER015W, strain faa2, stronger effect = lower value 0.995 | locus YER016W, strain bim1, stronger effect = lower value 0.989 | locus YER110C, stronger effect = lower value 1.04 | locus YER111C, strain swi4, stronger effect = lower value 0.986 | locus YER155C, strain BEM2 (second series), stronger effect = lower value 0.981 | locus YER155C, strain BEM2, stronger effect = lower value 1.01 | locus YER167W, strain BCK2, stronger effect = lower value 1.05 | locus YFR010W, strain ubp6, stronger effect = lower value 1 | locus YGL078C, strain dbp3, stronger effect = lower value 0.985 | locus YGL086W, strain mad1, stronger effect = lower value 1.03 | locus YGL167C, strain pmr1, stronger effect = lower value 0.964 | locus YGL173C, strain kem1, stronger effect = lower value 0.967 | locus YGL227W, strain vid30, stronger effect = lower value 0.992 | locus YGL240W, strain doc1, stronger effect = lower value 0.965 | locus YGL248W, strain PDE1, stronger effect = lower value 1.02 | locus YGL253W, strain hxk2, stronger effect = lower value 0.991 | locus YGR078C, strain PAC10, stronger effect = lower value 1.02 | locus YGR135W, strain pre9, stronger effect = lower value 1.01 | locus YGR229C, strain SMI1, stronger effect = lower value 1.04 | locus YGR252W, strain gcn5, stronger effect = lower value 1.01 | locus YHR013C, strain ard1, stronger effect = lower value 1.02 | locus YHR027C, strain rpn1, stronger effect = lower value 0.997 | locus YHR030C, strain SLT2, stronger effect = lower value 1.03 and 1.13 | locus YHR079C, strain IRE1 (second series), stronger effect = lower value 1.02 | locus YHR079C, strain IRE1, stronger effect = lower value 0.993 | locus YHR094C, strain hxt1, stronger effect = lower value 1.03 | locus YHR129C, strain ARP1, stronger effect = lower value 1.03 | locus YHR142W, strain chs7, stronger effect = lower value 0.991 | locus YHR200W, strain rpn10, stronger effect = lower value 1.03 | locus YIL066C, strain RNR3, stronger effect = lower value 1.01 | locus YIL073C, strain SPO22, stronger effect = lower value 1.09 | locus YIL125W, strain kgd1, stronger effect = lower value 1.03 | locus YIR030C, strain dcg1, stronger effect = lower value 1.03 | locus YJL092W, strain hpr5, stronger effect = lower value 0.997 | locus YJL095W, strain BCK1 (second series), stronger effect = lower value 0.987 | locus YJL095W, strain BCK1, stronger effect = lower value 1.02 and 0.998 | locus YJL115W, strain asf1, stronger effect = lower value 0.994 | locus YJL129C, strain trk1, stronger effect = lower value 0.963 | locus YJL134W, strain LCB3, stronger effect = lower value 1.02 | locus YJL154C, strain vps35, stronger effect = lower value 0.997 | locus YJL164C, strain tpk1, stronger effect = lower value 1.01 | locus YJL166W, strain qcr8, stronger effect = lower value 0.986 | locus YJL168C, strain set2, stronger effect = lower value 1.02 | locus YJL187C, strain SWE1 (second series), stronger effect = lower value 1 | locus YJL187C, strain SWE1, stronger effect = lower value 0.992 | locus YJR043C, strain POL32, stronger effect = lower value 1.02 | locus YJR066W, strain TOR1, stronger effect = lower value 0.999

— PubChem BioAssay AID1159580 (chemical genetic matrix, 2015)
